The nature of experiment [1]: qHTS assay to identify small molecule inhibitors of chordoma cells - UCH-2 (AID 1259356). Also: series mostly up to about 46 µM.
Experiment [2] is described as follows: P-glycoprotein substrates identified in KB-8-5-11 adenocarcinoma cell line, qHTS therapeutic library screen (AID 1346987). Also: series mostly up to about 44 µM; nearly all actives have a fitted effect of over 65% in size. In short, it runs like this:
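Compounds are pinned in dose-response onto KB-8-5-11 cells (500 cells/well, colchicine-free medium) and left 72 h at 37 degree C. CellTiter-Glo luminescence then yields AC50 values.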

Records with an inconclusive call do not appear. Entries that show only a call come without a potency. Calls of active or inactive are those of the source. Calls follow the shape of the dose curve; as a rule, active = well fitted curve in the direction sought with a large enough effect; inconclusive = small, poorly fitted or top-dose-only effect, or another doubt; inactive = no such curve, though single readings can be large; an effect the other way counts as inactive or inconclusive.

As for `CC(=O)O[C@]1(C(C)=O)CC[C@H]2[C@@H]3CCC4=CC(=O)CC[C@]4(C)[C@@]3(F)[C@@H](O)C[C@@]21C`, the Potency result in experiment [1] and in experiment [2] was “inactive” in each case.

Take `CCCCCCCC/C=C\CCCCCCCC(=O)O`: the Potency entry in experiment [1] and in experiment [2] was “inactive” in each case.

As to `Nc1c(Br)cc(Br)cc1CNC1CCC(O)CC1` (configuration not stated), in experiment [1], the Potency result was “inactive”.

Regarding `CC1(C)S[C@@H]2[C@H](NC(=O)Cc3ccccc3)C(=O)N2[C@H]1C(=O)O`, the Potency result in experiment [1] and in experiment [2] was “inactive” in each case.

For `Cc1c(C)c2c(c(C)c1O)CC[C@@](C)(CCC[C@H](C)CCC[C@H](C)CCCC(C)C)O2`, the Potency result in experiment [1] and in experiment [2] was “inactive” throughout.

As for `CCCC(=O)Nc1ncnc2c1ncn2[C@@H]1O[C@@H]2COP(=O)(O)O[C@H]2[C@H]1OC(=O)CCC`, the Potency result in experiment [1] and in experiment [2] was “inactive” throughout.

In the case of `OCC(S)CS` (configuration not stated), in experiment [1], the Potency result was “inactive”.

Regarding `CC(Oc1ccccc1)C(=O)N[C@@H]1C(=O)N2[C@@H]1SC(C)(C)[C@@H]2C(=O)O` (some centres not stated), the Potency result in experiment [1] is “inactive”.

In the case of `O=S(=O)(O)c1ccc2c(N=Nc3ccc(S(=O)(=O)O)c4ccccc34)c(O)c(S(=O)(=O)O)cc2c1`, the Potency entry in experiment [1] is “inactive”.

`CO[C@H]1C=CO[C@@]2(C)Oc3c(C)c(O)c4c(O)c(c5c(c4c3C2=O)=NC2(CCN(CC(C)C)CC2)N=5)NC(=O)/C(C)=C\C=C/[C@H](C)[C@H](O)[C@@H](C)[C@@H](O)[C@@H](C)[C@H](OC(C)=O)[C@@H]1C`: the Potency result in experiment [1] is “inactive”.

For the molecule `O=C(O)c1cc(=O)c2c3nc4ccccc4oc-3cc(=O)c2[nH]1`, the Potency result in experiment [1] and in experiment [2] was “inactive” throughout.
